Holding throughout (experiment): qHTS profiling for inhibitors of Plasmodium falciparum proliferation (AID 504749); further: nearly all actives have a fitted effect of over 60% in size
Common to all, as to details: P. falciparum in erythrocytes, SYBR Green DNA, 72 h; series mostly up to 28.7 µM
On the technique in general: qHTS replaces the single test concentration by a dilution series.

Test [1] relates to ATS95. In short, it runs like this:
(§1)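 Parasite proliferation within erythrocytes, 72 h exposure. Endpoint: SYBR Green I fluorescence after overnight lysis at room temperature. Controls: 0.29 uM artemisinin, DMSO.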

The test system of test [2] is C2A. In short, it runs like this: as §1
The test system of test [3] is CP185. In short, it runs like this: as §1
Test [4] relates to CP191. In short, it runs like this:
as §1

The subject of test [5] is CP192. In short, it runs like this:
as §1

The subject of test [6] is CP194. The procedure, abridged: as §1
For test [7], the system named is CP201. The procedure, abridged:
as §1

The test system of test [8] is CP203. In short, it runs like this:
as §1

The subject of test [9] is CP211. In short, it runs like this: as §1
Test [10] deals with CP215. In short, it runs like this:
as §1

Test [11] deals with CP217. In short, it runs like this:
as §1

Test [12] deals with CP237. The procedure, abridged:
as §1

Test [13] relates to CP238. In short, it runs like this:
as §1

Test [14] has as its system CP247. The procedure, abridged: as §1
The test system of test [15] is CP250. In short, it runs like this: as §1
The subject of test [16] is CP252. In short, it runs like this:
as §1

Test [17] concerns CP256. In short, it runs like this:
as §1

Test [18] concerns CP260. The procedure, abridged: as §1
The subject of test [19] is CP262. In short, it runs like this:
as §1

The test system of test [20] is CP265. In short, it runs like this: as §1

Among the data in PubChem BioAssay (NCATS) are Potency values, retold here.

The structures appear in SMILES notation. Records with an inconclusive call do not appear. The source made the active and inactive calls. The call rests on the fitted dose curve; in most records, active means well fitted inhibition curve with a large enough effect; inconclusive means small, poorly fitted or top-dose-only effect; inactive means flat fitted curve, though single readings scatter.
Potency means the concentration at half of the fitted maximal effect.

Consider `O=C(O)Cc1cc(I)c(Oc2ccc(O)c(I)c2)c(I)c1`, for which the Potency result in test [1], in [2], in test [3], in test [4], in test [5] and in [6] was “inactive” throughout. The Potency result in test [7], in [8], in test [9], in test [10], in test [11] and in [12] was “inactive” throughout. Besides, the Potency entry in test [13], in test [14], in [15], in test [16], in [17] and in test [18] was “inactive” throughout. The Potency entry in test [19] and in test [20] was “inactive” throughout.

For `O=C(O)c1ccc(OCCn2ccnc2)cc1`, the Potency entry in test [1], in [2], in [3], in [4], in [5] and in [6] was “inactive” throughout. The Potency result in [7], in [8], in test [9], in test [10], in [11] and in test [12] was “inactive” each time. In addition, the Potency entry in test [13], in [14], in [15], in test [16], in test [17] and in [18] was “inactive” each time. The Potency entry in test [19] and in [20] was “inactive” each time.

On to `C=CC(=O)O`, for which the Potency result in test [1], in test [2], in [3], in test [4], in test [5] and in test [6] was “inactive” each time. Also, the Potency result in test [7], in test [8], in [9], in test [10], in test [11] and in [12] was “inactive” in each case. The Potency result in test [13], in test [14], in test [15], in test [16], in [17] and in test [18] was “inactive” in each case. The Potency result in test [19] and in test [20] was “inactive” each time.

Take `CC(C)(Oc1ccc(C2CCCc3ccccc32)cc1)C(=O)O` (stereo not given): the Potency entry in test [1], in [2], in [3], in test [4], in test [5] and in test [6] was “inactive” each time. Besides, the Potency result in test [7], in [8], in [9], in [10], in test [11] and in test [12] was “inactive” in each case. Further, the Potency result in test [13], in test [14], in [15], in test [16], in test [17] and in [18] was “inactive” in each case. The Potency result in test [19] and in test [20] was “inactive” each time.

For the molecule `COC1=C(OC)C(=O)C(C/C=C(\C)CC/C=C(\C)CC/C=C(\C)CC/C=C(\C)CC/C=C(\C)CC/C=C(\C)CC/C=C(\C)CC/C=C(\C)CC/C=C(\C)CCC=C(C)C)=C(C)C1=O`, the Potency entry in test [1], in test [2], in test [3], in [4], in test [5] and in [6] was “inactive” in each case. Further, the Potency entry in [7], in test [8], in [9], in test [10], in [11] and in test [12] was “inactive” each time. Also, the Potency entry in [13], in test [14], in test [15], in test [16], in [17] and in [18] was “inactive” in each case. Moreover, the Potency entry in test [19] and in test [20] was “inactive” in each case.

In the case of `CN(CCO)CC(O)Cn1cnc2c1c(=O)n(C)c(=O)n2C` (stereo not given) (tested in a mixture with another compound), the Potency entry in [1], in test [2], in test [3], in test [4], in [5] and in [6] was “inactive” in each case. Moreover, the Potency result in [7], in test [8], in test [9], in test [10], in test [11] and in test [12] was “inactive” throughout. For the same molecule, the Potency entry in test [13], in test [14], in test [15], in [16], in [17] and in [18] was “inactive” each time. Besides, the Potency result in [19] and in test [20] was “inactive” throughout.

Take `O=C(O)[C@H]1CN(C/C=C/P(=O)(O)O)CCN1`: the Potency result in test [1], in test [2], in test [3], in test [4], in test [5] and in test [6] was “inactive” in each case. Further, the Potency entry in test [7], in [8], in test [9], in test [10], in test [11] and in test [12] was “inactive” throughout. Besides, the Potency entry in test [13], in test [14], in test [15], in test [16], in test [17] and in test [18] was “inactive” throughout. The Potency result in test [19] and in test [20] was “inactive” in each case.

As to `CCCOC(=O)c1ccccc1O`, the Potency result in test [1], in test [2], in [3], in [4], in test [5] and in test [6] was “inactive” in each case. The Potency entry in [7], in test [8], in test [9], in [10], in test [11] and in test [12] was “inactive” in each case. In addition, the Potency entry in test [13], in test [14], in test [15], in test [16], in [17] and in [18] was “inactive” in each case. Besides, the Potency entry in test [19] and in test [20] was “inactive” throughout.

Take `C[Se]CC[C@H](N)C(=O)O`: the Potency result in [1], in [2], in [3], in test [4], in test [5] and in test [6] was “inactive” each time. For the same molecule, the Potency result in test [7], in test [8], in test [9], in test [10], in test [11] and in [12] was “inactive” throughout. The Potency entry in [13], in test [14], in test [15], in test [16], in test [17] and in test [18] was “inactive” throughout. For the same molecule, the Potency result in [19] and in test [20] was “inactive” throughout.

For the molecule `O=C(NNCNNC(=O)c1ccncc1)c1ccncc1`, the Potency result in test [1], in test [2], in test [3], in test [4], in test [5] and in test [6] was “inactive” each time. In addition, the Potency entry in test [7], in test [8], in test [9], in [10], in [11] and in [12] was “inactive” in each case. The Potency entry in [13], in test [14], in test [15], in [16], in test [17] and in test [18] was “inactive” throughout. Moreover, the Potency result in test [19] and in [20] was “inactive” throughout.

Consider `CN1C(=O)C[C@@H](C(=O)N[C@@H](Cc2cnc[nH]2)C(=O)N2CCC[C@H]2C(N)=O)NC1=O`, for which the Potency entry in [1], in test [2], in [3], in test [4], in [5] and in test [6] was “inactive” each time. Besides, the Potency result in [7], in test [8], in [9], in [10], in test [11] and in test [12] was “inactive” in each case. Further, the Potency result in [13], in test [14], in test [15], in test [16], in test [17] and in test [18] was “inactive” in each case. The Potency result in test [19] and in test [20] was “inactive” in each case.

As for `S=C1SCN(Cc2ccccc2)CN1Cc1ccccc1`, the Potency result in [1], in test [2], in test [3], in test [4], in test [5] and in [6] was “inactive” each time. Further, the Potency result in test [7], in test [8], in test [9], in test [10], in test [11] and in [12] was “inactive” each time. The Potency entry in test [13], in [14], in [15], in test [16], in test [17] and in [18] was “inactive” each time. Moreover, the Potency result in test [19] and in test [20] was “inactive” in each case.

On to `CCOc1ccc(S(=O)(=O)O)c2cccnc12`, for which the Potency entry in test [1], in test [2], in [3], in [4], in test [5] and in test [6] was “inactive” throughout. Moreover, the Potency entry in test [7], in [8], in [9], in [10], in test [11] and in test [12] was “inactive” throughout. Moreover, the Potency result in test [13], in test [14], in test [15], in [16], in test [17] and in [18] was “inactive” throughout. For the same molecule, the Potency entry in test [19] and in test [20] was “inactive” in each case.

As for `O=C1CCC(c2ccccc2)(C2CCN(Cc3ccccc3)CC2)C(=O)N1` (stereo not given), the Potency entry in test [1], in [2], in [3], in test [4], in test [5] and in test [6] was “inactive” in each case. The Potency result in test [7], in test [8], in [9], in test [10], in [11] and in test [13] was “inactive” in each case. The Potency entry in test [14], in test [15], in test [16], in [17], in [18] and in [19] was “inactive” throughout. Moreover, the Potency entry in [20] was “inactive”. Also, in test [12], the Potency is 11.2 µM (active).
